Screens deposited in PubChem by NMMLSC.
In the library only some 1.2% were active in any assay of this set; here they are far more common.
RGS7-Gao – modulates binding of RGS7 to human Galphao. binding response (% of control), % at 10 µM. 220,000 tested, 0.35% active. P09471. Multiplexed bead flow cytometry; actives lie on both sides. AID 1439; in the data active = binding response below about 49% or above about 150%; inconclusive = no clear call, values can overlap the other calls; inactive = in between;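 also: fluorescent Galphao held in activated GDP-AlF4 state binding bead-coupled RGS7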
Target sequence (P09471 whole entry, looked up): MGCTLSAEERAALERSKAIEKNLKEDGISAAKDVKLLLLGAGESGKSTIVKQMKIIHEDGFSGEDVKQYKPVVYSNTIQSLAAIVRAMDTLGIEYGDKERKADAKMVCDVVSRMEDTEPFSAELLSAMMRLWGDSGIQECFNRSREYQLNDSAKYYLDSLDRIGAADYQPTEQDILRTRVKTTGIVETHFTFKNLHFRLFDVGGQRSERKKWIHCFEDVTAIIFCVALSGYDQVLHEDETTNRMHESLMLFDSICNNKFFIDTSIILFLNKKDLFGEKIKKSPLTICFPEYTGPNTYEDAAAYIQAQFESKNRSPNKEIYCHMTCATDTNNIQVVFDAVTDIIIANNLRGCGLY
Avidin bead fluor – compound fluoresces at 488/530 nm on avidin beads | compound fluorescence 488/530 nm, flow cytometry; hits give high values | fluorescence (KMESF) at 10 µM | 220,000 tested, 0.38% active | AID 1775; in the data active = fluorescence above about 47
GSH fluor – compound fluoresces at 488/530 nm on GSH beads | GSH beads flow cytometry, compound fluorescence 488/530 nm; hits give high values | fluorescence (KMESF) at 10 µM | 190,000 tested, 0.25% active | AID 1776; in the data active = fluorescence above about 89;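 also: glutathione beads carrying GST-tagged Bcl family fusion proteins plus one bare bead set; values are compound well signal with DMSO vehicle wells as background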
RGS16-Gao – modulates binding between human RGS16 and Galphao; O15492+P09471; bead-based flow cytometry RGS16-Galphao binding, fluorescence; actives lie on both sides; binding response (% of control), % at 10 µM; 220,000 tested, 0.38% active; call rule not given here;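 also: Galphao activated by GDP with aluminum fluoride before binding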
Target sequence (O15492 whole entry, looked up): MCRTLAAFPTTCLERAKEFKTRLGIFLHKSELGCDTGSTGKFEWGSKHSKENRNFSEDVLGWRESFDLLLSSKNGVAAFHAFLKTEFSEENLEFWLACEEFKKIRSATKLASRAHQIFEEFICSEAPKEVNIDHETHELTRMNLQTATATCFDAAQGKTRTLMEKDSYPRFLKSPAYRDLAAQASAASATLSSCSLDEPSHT
Target sequence (P09471 whole entry, looked up): as the sequence (P09471 whole entry, looked up) above
RGS4-Gao reg – modulates binding of RGS4 to human Galphao | P09471 | Multiplexed bead flow cytometry; actives lie on both sides | binding response (% of control), % at 10 µM | 220,000 tested, 0.33% active | AID 1415; in the data active = binding response below about 49% or above about 150%; inactive = in between;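 also: fluorescent Galphao activated with aluminum fluoride binding bead-coupled RGS4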
RGS8-Gao – modulates binding of RGS8 to human Galphao; P09471; multiplexed bead flow cytometry; actives lie on both sides; response (percent of control binding), % at 10 µM; 220,000 tested, 0.34% active; AID 1423; in the data active = response below about 60% or above about 140%; inactive = in between;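 also: Galphao activated as the GDP aluminium fluoride complex binding bead-coupled RGS8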
* marks the source's active call; other numbers are inactive results; u = inconclusive; x = no result given; [ ] = remark or other dose.

SMILES	RGS7-Gao	Avidin bead fluor	GSH fluor	RGS16-Gao	RGS4-Gao reg	RGS8-Gao
O=S(=O)(N1CCCCC1)n1nnc2ccccc21	107.2	49*	10	102.5	103.5	100.7
Cc1ccc(/C=C2\CCC3=C2OC(N)=C(C#N)C3c2ccc(C)cc2)cc1 (centres undefined)	116.9	66*	40	118.1	116.6	104.6
CC(=O)[C@@]1(O)C(C)CC2C3C=C(C)C4=Cc5c(cnn5-c5ccccc5)C[C@]4(C)C3C(O)C[C@@]21C (some centres undefined)	u	12	x	101.3	101.4	99.8
C=C1CCN([C@H](C(=O)NCc2ccc(Cl)cc2)C(C)C)S(=O)(=O)c2ccccc21	u	14	x	100.5	99.5	98.9
O=C1CCCCCN1Cc1nnc(SCc2nc3ccccc3s2)n1-c1ccccn1	106.3	8	257*	108.3	102.6	100.8
O=C(CSCc1ccc(Cl)cc1)c1ccco1	105.9	7	260*	107.5	107.8	104.0
CC(=O)Nc1cccc(OCC(=O)NS(=O)(=O)c2ccc(Cl)cc2)c1	103.8	28	99*	106.5	104.1	100.0
CCC(C)NS(=O)(=O)c1ccc(OCC(=O)NCc2cccnc2)cc1 (centres undefined)	103.8	4	257*	64.4	103.2	95.2
FC(F)(F)c1cccc(NC(=S)Nc2cccc(NC(=S)Nc3cccc(C(F)(F)F)c3)n2)c1	u	3	x	94.8	97.8	99.9
Cc1nc2ccccc2nc(C)c1=NO	93.5	8	13	98.6	100.0	100.8
O=c1cc(CN2CCC3(CC2)OCCO3)c2c(ccc3ccccc32)o1	102.7	10	8	98.2	99.4	102.5
CCOc1ccc(N2C(=O)CC(SCCN)C2=O)cc1 (centres undefined)	99.4	6	267*	103.2	100.5	100.0
CC(=O)Oc1ccc2oc(C)c(C(=O)N3CCOCC3)c2c1	95.1	25	21	97.3	96.3	98.6
Cc1ccc(Nc2c(-c3ccc(N(C)C)cc3)nc3ncccn23)cc1	u	14	x	92.1	96.2	96.8
Cc1ccc(NC(=O)C(=Cc2ccc(C(=O)O)cc2)C(=O)Nc2ccc(C)cc2C)c(C)c1	u	5	x	80.2	75.9	88.7
COc1ccc(Cc2noc(COc3ccc(Cl)cc3)n2)cc1	99.8	11	92*	100.1	98.0	98.6
COc1ccc(C(O)c2coc3ccc(O)c(CN(C)C)c23)cc1 (centres undefined)	115.5	83*	16	92.3	102.9	99.5
O=C(N/N=C/c1cc(Cl)cc([N+](=O)[O-])c1O)NC12CC3CC(CC(C3)C1)C2	96.0	5	10	92.4	94.8	97.2
Cc1cccc(C)c1NC(=O)COc1cccc(/C=N/NC(=O)C(=O)NCc2ccccc2)c1	112.8	57*	18	101.8	103.6	100.1
CCOc1cc(-c2nc(C)c(C(C)=O)n2O)ccc1OCC(=O)Nc1ccccc1	101.7	18	9	111.9	102.7	103.4
Cc1ccc(S(=O)(=O)Nc2ccc3nc(N)sc3c2)cc1	108.1	49*	27	99.5	98.8	100.3
CSc1nnc(C)c(=O)n1COC(=O)COc1ccc(Cl)cc1Cl	99.4	21	7	101.5	101.8	100.6
O=c1cc(CN2CCN(c3ccccc3)CC2)c2c(ccc3ccccc32)o1	108.1	55*	14	95.5	100.1	97.5
O=C(N/N=C/c1ccc2c(c1)OCO2)c1ccc(COc2cccc3cccnc23)cc1	93.6	11	9	97.5	96.7	100.6
CCn1c(SCC(=O)Nc2ccc(-c3nc4ccc(C)cc4s3)cc2)nnc1-c1ccccc1	111.7	256*	24	393.1	115.4	103.6
SMILES	RGS7-Gao	Avidin bead fluor	GSH fluor	RGS16-Gao	RGS4-Gao reg	RGS8-Gao
COC(=O)c1sc(NC(=O)C2CCCO2)c(C(=O)OC)c1C (centres undefined)	99.1	7	32	82.9	99.4	96.7
CCOC(=O)C(NC(=O)CC)(Nc1nc2c(s1)CCCC2)C(F)(F)F (centres undefined)	106.5	7	156*	110.7	115.5	105.8
Cc1ccc(C(C(=O)NC2CCCC2)N(C(=O)Cc2cccs2)c2cccc(C)c2C)o1 (centres undefined)	97.0	14	28	105.9	103.8	100.7
O=C(c1cnn2c(C(F)F)cc(-c3ccccc3)nc12)N1CCCCC1c1cccnc1 (centres undefined)	u	7	x	99.9	99.4	99.7
CC(C)C(OC(=O)c1cccs1)C(=O)NCc1ccc2c(c1)OCO2 (centres undefined)	98.1	14	12	115.3	101.7	106.4
CCN(CC)S(=O)(=O)C1CCS(=O)(=O)C1 (centres undefined)	84.9	4	242*	55.0	82.1	90.7
CCOC(=O)c1ccc2nc(C)c(CCC(C)=O)c(Cl)c2c1	18.7*	0	15	8.4*	19.2*	11.3*
O=C(c1ccc(F)cc1)N1CCN(c2ncccn2)CC1	114.3	73*	13	99.9	99.7	98.8
COc1ccc(NC(=O)c2coc3ccccc23)cc1OC	98.3	6	259*	98.9	97.4	96.6
Cc1ccccc1-n1nc(C(=O)O)c(C)c(C#N)c1=O	109.2	7	255*	119.8	111.0	105.9
CC(=O)c1c(C)[nH]c(C(=O)CSc2nnc(-c3ccco3)o2)c1C	u	8	11	99.8	99.6	99.9
O=C(CN1C(=O)NC2(CCCC2)C1=O)N1CCN(C(=O)c2ccco2)CC1	104.4	31	39	104.2	109.8	102.2
CC(=O)c1c(C)oc2ccc(NS(=O)(=O)c3cccs3)cc12	76.4	122*	13	4.7	82.3	68.9
Cc1ccc(OCc2nnc(SCC(=O)Nc3ccc4c(c3)OCO4)n2C)cc1	97.8	11	66	92.8	93.6	98.5
Cc1cc(N2CCOCC2)nc(N2CCOCC2)n1	u	11	23	97.8	102.5	98.6
O=C1c2ccccc2C(=O)N1CCc1nc2ccccc2c(=O)n1CCCn1ccnc1	104.0	8	272*	119.7	108.1	105.2
O=C(CCCCn1c(=O)c2ccccc2n(Cc2ccc(F)cc2)c1=O)NCc1ccco1	101.1	7	19	99.2	95.1	97.8
COc1ccc(-c2nc(-c3ccccc3)nc(N3CCN(C)CC3)c2C#N)cc1	97.2	51*	13	108.5	102.2	105.5
Cc1cc(C)cc(OCC(=O)NNC(=O)CCC(=O)NCc2ccccc2)c1	99.4	3	152*	94.3	98.5	97.6
CCN(CC)c1ccc(/C=C(/C#N)c2nc3ccccc3[nH]2)c(OC(C)C)c1	89.0	14	24	72.4	97.3	76.9
CN(C)c1nc(N2CCOCC2)nc(N(c2ccccc2)c2ccccc2)n1	104.0	8	266*	103.8	101.2	100.1
O=C(NCc1ccco1)C(C(=O)c1ccc(F)cc1)n1ccccc1=O (centres undefined)	97.8	5	22	95.3	101.0	100.5
COc1ccc(OC)c(C2C=C(c3ccc(C)c(C)c3)Nc3nnnn32)c1 (centres undefined)	112.3	51*	53	102.1	106.4	101.7
CCOC(=O)C1CCCN(C(=O)/C=C/c2ccc(Cl)cc2)C1 (centres undefined)	106.0	4	21	108.9	103.9	101.1
